Assay [1] has as its target T1, Muscle, skeletal receptor tyrosine-protein kinase (Homo sapiens) (UniProt O15146).
T1 sequence (whole entry): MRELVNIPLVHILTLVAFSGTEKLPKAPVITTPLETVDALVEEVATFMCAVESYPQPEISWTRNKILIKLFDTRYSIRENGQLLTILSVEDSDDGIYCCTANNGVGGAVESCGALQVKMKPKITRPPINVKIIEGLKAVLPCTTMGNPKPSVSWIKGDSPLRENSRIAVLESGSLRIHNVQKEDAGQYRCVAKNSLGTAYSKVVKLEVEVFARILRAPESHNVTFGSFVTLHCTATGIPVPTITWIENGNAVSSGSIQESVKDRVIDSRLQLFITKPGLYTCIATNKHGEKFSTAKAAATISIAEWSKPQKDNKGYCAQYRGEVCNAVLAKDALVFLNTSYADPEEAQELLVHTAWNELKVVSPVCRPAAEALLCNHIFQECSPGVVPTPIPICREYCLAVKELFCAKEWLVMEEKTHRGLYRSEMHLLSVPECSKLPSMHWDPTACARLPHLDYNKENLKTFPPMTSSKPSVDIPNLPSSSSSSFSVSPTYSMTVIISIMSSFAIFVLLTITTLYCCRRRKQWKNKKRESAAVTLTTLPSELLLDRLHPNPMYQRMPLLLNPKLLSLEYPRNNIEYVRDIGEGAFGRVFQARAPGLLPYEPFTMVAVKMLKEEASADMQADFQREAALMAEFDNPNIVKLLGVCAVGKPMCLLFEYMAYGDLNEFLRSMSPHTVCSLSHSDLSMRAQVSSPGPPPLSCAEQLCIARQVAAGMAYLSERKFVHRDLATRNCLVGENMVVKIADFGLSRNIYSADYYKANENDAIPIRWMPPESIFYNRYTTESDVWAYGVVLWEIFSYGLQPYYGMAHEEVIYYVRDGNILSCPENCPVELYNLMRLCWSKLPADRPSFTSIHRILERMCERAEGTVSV
The settings on record: at 1 µM.

Assay [2] concerns the target T1, Muscle, skeletal receptor tyrosine-protein kinase (Homo sapiens). As to conditions: at 10 µM.
For assay [3], the target named is T2, Serine/threonine-protein kinase Nek11 (Homo sapiens) (UniProt Q8NG66).
T2 sequence (whole entry): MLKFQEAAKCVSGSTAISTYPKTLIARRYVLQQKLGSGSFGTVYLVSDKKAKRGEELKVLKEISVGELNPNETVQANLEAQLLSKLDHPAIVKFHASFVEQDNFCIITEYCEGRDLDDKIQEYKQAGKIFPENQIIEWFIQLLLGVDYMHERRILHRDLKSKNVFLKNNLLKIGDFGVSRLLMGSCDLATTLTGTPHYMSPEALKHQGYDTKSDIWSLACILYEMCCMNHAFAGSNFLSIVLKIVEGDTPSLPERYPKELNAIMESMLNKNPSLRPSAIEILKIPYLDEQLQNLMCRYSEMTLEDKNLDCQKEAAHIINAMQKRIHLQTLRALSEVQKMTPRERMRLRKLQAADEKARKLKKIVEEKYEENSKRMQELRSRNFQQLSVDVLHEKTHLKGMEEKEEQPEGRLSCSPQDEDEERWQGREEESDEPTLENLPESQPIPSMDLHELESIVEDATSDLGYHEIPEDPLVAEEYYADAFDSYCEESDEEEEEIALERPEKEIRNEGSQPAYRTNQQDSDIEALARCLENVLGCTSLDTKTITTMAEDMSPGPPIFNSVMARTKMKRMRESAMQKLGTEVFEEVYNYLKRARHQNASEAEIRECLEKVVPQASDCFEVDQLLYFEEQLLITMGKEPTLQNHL
As to conditions: at 1 µM.

Assay [4] addresses T2, Serine/threonine-protein kinase Nek11 (Homo sapiens). The settings on record: at 10 µM.
For assay [5], the target named is T3, Serine/threonine-protein kinase Nek2 (Homo sapiens) (UniProt P51955).
T3 sequence (whole entry): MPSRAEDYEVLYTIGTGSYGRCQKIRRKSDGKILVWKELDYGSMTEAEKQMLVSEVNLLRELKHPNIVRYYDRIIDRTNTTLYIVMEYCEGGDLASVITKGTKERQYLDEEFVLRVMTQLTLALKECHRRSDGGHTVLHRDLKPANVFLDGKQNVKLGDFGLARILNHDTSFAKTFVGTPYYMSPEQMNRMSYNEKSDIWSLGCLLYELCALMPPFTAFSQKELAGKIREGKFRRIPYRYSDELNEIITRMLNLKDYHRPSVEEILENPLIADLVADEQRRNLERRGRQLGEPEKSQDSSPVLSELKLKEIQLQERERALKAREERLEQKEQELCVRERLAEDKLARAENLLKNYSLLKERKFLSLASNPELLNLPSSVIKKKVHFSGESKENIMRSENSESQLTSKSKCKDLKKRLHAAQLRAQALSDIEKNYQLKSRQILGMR
As to conditions: at 1 µM.

Assay [6] deals with T3, Serine/threonine-protein kinase Nek2 (Homo sapiens). The settings on record: at 10 µM.
Assay [7] deals with T4, Serine/threonine-protein kinase Nek3 (Homo sapiens) (UniProt P51956).
T4 sequence (whole entry): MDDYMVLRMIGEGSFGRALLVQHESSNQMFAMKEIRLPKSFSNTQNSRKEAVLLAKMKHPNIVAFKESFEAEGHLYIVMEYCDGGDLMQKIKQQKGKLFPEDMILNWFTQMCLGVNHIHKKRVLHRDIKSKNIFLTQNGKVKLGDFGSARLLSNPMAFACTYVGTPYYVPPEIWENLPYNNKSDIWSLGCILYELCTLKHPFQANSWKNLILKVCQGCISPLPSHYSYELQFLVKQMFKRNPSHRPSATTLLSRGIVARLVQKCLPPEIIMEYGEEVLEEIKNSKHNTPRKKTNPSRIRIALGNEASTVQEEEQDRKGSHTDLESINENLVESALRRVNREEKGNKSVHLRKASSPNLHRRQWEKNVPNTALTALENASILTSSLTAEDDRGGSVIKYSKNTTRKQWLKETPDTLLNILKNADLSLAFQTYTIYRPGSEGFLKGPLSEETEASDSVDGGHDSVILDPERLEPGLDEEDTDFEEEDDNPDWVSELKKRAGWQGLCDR
The settings on record: at 1 µM.

Assay [8] concerns the target T4, Serine/threonine-protein kinase Nek3 (Homo sapiens). As to conditions: at 10 µM.
The target of assay [9] is Serine/threonine-protein kinase tousled-like 2 (Homo sapiens) (UniProt Q86UE8). As to conditions: at 1 µM.
For assay [10] the target is unchanged. The settings on record: at 10 µM.
For assay [11], the target named is T5, Testis-specific serine/threonine-protein kinase 1 (Homo sapiens) (UniProt Q9BXA7).
T5 sequence (whole entry): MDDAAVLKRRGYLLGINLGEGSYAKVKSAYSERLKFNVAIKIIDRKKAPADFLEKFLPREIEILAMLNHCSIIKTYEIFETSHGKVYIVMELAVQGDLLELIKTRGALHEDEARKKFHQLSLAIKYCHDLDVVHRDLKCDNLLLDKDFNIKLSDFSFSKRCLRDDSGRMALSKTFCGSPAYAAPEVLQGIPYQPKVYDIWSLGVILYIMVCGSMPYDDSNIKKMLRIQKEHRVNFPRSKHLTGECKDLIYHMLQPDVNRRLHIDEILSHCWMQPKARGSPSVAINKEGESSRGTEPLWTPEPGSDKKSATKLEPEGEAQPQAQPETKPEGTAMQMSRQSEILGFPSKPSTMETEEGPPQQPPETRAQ
As to conditions: at 1 µM.

Assay [12] addresses T5, Testis-specific serine/threonine-protein kinase 1 (Homo sapiens). The settings on record: at 10 µM.
Assay [13] deals with T6, Testis-specific serine/threonine-protein kinase 2 (Homo sapiens) (UniProt Q96PF2).
T6 sequence (whole entry): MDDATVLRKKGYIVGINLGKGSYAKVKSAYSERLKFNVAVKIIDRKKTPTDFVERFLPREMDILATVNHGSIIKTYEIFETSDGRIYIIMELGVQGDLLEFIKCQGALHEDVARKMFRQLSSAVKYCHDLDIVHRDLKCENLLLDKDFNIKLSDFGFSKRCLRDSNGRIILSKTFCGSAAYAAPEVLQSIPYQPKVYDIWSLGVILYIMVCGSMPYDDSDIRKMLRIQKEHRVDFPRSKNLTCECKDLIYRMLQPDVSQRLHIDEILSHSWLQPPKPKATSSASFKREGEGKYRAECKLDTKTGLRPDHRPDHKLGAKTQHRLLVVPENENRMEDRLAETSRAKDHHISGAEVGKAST
The settings on record: at 10 µM.

Assay [14] concerns the target T7, Tyrosine-protein kinase Tec (Homo sapiens) (UniProt P42680).
T7 sequence (whole entry): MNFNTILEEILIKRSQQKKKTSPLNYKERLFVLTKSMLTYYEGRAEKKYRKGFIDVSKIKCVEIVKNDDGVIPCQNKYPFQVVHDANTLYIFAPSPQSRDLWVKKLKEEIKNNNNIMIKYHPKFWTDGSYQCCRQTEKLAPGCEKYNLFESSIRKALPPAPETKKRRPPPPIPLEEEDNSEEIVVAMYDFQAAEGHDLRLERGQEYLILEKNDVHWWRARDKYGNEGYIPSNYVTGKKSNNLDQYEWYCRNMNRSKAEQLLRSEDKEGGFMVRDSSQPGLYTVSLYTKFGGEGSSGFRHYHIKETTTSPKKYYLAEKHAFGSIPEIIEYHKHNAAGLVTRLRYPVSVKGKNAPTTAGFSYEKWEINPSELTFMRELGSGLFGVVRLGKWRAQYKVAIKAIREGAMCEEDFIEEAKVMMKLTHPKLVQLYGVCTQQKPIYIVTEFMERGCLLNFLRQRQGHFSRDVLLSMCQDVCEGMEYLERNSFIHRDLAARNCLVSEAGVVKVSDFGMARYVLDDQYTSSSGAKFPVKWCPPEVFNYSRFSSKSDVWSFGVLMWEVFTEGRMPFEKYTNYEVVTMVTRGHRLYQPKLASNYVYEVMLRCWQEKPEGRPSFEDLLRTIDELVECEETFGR
The settings on record: at 1 µM.

Assay [15] deals with T7, Tyrosine-protein kinase Tec (Homo sapiens). As to conditions: at 10 µM.
Assay [16] concerns the target Angiopoietin-1 receptor (Homo sapiens) (UniProt Q02763). The settings on record: at 1 µM.
The target is the same in assay [17]. As to conditions: at 10 µM.
For assay [18], the target named is High affinity nerve growth factor receptor (Homo sapiens) (UniProt P04629). As to conditions: at 1 µM.
For assay [19] the target is unchanged. The settings on record: at 10 µM.
Assay [20] concerns the target BDNF/NT-3 growth factors receptor (Homo sapiens) (UniProt Q16620). As to conditions: at 1 µM.

Sequence of Serine/threonine-protein kinase tousled-like 2 (Homo sapiens) (Q86UE8 whole entry, looked up): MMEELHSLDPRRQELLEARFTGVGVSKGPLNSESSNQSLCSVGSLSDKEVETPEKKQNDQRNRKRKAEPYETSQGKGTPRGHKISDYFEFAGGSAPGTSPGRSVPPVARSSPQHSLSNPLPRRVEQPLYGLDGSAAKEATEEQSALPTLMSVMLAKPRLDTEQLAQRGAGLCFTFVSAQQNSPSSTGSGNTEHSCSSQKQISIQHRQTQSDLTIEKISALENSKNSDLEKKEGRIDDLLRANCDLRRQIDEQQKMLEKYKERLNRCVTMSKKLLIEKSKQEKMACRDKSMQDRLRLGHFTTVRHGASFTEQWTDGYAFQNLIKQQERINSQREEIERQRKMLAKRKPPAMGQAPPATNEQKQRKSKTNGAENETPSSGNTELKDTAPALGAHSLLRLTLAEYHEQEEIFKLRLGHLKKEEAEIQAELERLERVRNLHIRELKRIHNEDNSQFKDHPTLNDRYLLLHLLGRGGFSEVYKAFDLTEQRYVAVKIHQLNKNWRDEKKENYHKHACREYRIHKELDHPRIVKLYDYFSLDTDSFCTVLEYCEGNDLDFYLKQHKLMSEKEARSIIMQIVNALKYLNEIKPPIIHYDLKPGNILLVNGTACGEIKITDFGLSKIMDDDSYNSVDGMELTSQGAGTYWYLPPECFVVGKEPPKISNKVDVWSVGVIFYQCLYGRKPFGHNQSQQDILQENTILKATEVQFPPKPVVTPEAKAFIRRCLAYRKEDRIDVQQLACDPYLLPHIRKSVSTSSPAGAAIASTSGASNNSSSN
Sequence of Angiopoietin-1 receptor (Homo sapiens) (Q02763 whole entry): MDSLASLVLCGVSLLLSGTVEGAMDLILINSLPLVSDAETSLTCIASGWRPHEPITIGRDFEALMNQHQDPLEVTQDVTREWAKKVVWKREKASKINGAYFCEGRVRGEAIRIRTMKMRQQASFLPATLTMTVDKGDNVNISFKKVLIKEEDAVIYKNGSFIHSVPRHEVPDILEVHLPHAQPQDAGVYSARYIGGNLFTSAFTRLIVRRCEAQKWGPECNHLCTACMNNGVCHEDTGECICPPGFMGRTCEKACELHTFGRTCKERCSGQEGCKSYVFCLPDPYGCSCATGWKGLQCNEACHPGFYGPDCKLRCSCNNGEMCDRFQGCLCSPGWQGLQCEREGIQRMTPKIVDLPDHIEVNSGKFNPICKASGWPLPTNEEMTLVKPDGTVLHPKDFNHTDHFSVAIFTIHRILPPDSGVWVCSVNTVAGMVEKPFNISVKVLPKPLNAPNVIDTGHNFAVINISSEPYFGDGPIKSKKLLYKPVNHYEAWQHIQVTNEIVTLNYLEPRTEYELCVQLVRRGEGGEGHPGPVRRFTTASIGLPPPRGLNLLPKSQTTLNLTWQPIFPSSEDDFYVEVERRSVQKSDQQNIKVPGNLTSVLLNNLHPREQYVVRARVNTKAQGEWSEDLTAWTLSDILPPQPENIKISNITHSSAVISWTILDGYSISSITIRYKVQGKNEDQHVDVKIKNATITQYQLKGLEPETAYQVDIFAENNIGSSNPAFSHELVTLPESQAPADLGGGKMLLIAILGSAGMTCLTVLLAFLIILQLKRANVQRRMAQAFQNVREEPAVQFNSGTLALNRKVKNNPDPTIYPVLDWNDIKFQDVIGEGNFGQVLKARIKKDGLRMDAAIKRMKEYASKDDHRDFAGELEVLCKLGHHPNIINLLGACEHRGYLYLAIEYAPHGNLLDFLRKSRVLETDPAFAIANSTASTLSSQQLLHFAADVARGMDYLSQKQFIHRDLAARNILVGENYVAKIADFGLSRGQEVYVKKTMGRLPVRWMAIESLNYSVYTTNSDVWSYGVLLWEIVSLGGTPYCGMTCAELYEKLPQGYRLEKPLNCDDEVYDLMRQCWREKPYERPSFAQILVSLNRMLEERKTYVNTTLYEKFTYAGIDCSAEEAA
Sequence of BDNF/NT-3 growth factors receptor (Homo sapiens) (Q16620 32-822 limits assumed): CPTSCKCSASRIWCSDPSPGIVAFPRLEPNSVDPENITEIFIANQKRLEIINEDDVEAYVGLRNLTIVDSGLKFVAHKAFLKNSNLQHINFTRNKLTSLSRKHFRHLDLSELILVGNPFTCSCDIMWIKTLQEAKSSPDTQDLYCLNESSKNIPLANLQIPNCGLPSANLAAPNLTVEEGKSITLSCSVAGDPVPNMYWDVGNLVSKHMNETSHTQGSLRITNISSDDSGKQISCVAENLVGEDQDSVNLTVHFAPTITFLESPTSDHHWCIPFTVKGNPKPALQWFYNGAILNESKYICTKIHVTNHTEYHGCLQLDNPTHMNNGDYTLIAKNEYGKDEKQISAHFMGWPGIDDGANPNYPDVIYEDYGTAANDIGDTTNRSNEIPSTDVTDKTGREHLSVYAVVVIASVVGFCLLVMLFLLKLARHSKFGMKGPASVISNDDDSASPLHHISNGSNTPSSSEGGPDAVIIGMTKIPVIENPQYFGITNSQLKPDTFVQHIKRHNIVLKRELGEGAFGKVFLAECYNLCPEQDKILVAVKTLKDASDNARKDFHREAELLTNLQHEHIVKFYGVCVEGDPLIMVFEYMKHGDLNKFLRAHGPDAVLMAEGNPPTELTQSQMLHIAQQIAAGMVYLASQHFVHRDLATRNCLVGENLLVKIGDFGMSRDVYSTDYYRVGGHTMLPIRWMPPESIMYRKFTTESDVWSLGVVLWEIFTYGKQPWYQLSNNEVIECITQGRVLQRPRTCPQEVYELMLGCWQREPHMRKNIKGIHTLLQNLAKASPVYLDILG
Sequence of High affinity nerve growth factor receptor (Homo sapiens) (P04629 33-796 limits assumed): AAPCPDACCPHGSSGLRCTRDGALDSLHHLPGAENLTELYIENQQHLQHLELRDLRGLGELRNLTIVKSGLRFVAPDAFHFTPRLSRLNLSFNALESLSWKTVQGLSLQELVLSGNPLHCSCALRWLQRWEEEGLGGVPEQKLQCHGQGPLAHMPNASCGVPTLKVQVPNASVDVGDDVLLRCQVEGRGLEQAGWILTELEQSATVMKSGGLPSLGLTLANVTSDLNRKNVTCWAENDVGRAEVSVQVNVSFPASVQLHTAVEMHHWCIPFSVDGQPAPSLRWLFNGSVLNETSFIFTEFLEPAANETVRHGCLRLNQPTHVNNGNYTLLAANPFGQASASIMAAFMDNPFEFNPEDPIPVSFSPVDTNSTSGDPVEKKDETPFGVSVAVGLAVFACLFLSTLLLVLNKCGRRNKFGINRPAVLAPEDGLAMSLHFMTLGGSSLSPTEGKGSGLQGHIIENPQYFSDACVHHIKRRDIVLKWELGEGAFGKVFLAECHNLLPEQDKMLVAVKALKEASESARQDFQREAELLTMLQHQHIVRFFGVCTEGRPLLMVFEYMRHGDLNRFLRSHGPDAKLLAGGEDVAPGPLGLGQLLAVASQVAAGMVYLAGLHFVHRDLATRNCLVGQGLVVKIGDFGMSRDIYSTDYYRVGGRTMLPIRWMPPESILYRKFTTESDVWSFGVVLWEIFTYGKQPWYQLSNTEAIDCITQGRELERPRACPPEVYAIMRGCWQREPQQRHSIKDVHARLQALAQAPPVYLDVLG

As for `Cn1cnc2cc3c(Nc4cccc(Br)c4)ncnc3cc21`, the residual activity in assay [1] was 104%; in assay [2], 85%; in [3] it was 89%; in [4], 106%; in assay [5], 87%; in assay [6], 109%. In addition, the residual activity in assay [7] was 111%; in assay [8], 74%; in assay [9], 103%; in assay [10], 92%; in [11] it was 99%; in [12] it was 96%. For the same compound, the residual activity turned out to be 106% in [13]; 82% in [14]; 73% in assay [15]; 74% in assay [16]; 34% in [17]; 87% in [18]. Besides, the residual activity in [19] was 82%; in assay [20], 107%.

With `CNc1cc2c(Nc3cccc(Br)c3)ncnc2cn1`, the residual activity in assay [1] amounted to 105%; in assay [2], 93%; in assay [3], 109%; in [4], 103%; in assay [5] it was 78%; in assay [6], 109%. Moreover, the residual activity in assay [7] turned out to be 106%; in assay [8], 63%; in [9] it was 99%; in assay [10], 93%; in assay [11], 93%; in [12], 90%. The residual activity worked out at 103% in assay [13]; 96% in assay [14]; 52% in assay [15]; 90% in assay [16]; 89% in [17]; 69% in [18]. For the same compound, the residual activity is 53% in [19] and 64% in [20].

With `CCN(CC)CCCCN1c2ccccc2Oc2ccc(Cl)cc21`, the residual activity in assay [1] worked out at 129%; in assay [2], 97%; in [3], 80%; in assay [4] it was 113%; in [5], 85%; in [6], 112%. The residual activity in [7] stood at 110%; in [8], 111%; in assay [9], 111%; in assay [10] it was 91%; in [11] it was 105%; in [12], 102%. Moreover, the residual activity in [13] is 98%; in assay [14], 92%; in [15], 78%; in [16], 105%; in [17] it was 71%; in assay [18] it was 90%. Besides, the residual activity was found to be 101% in [19] and 107% in assay [20].

As a reminder, the residual activity is the signal under treatment as a percentage of the control signal.

The values above are taken from ChEMBL document CHEMBL2218924, “A broad activity screen in support of a chemogenomic map for kinase signalling research and drug discovery” (Biochem J, 2013).
